Source: PubChem BioAssay (Tox21)
Values without a mark were called inactive. The call rests on the fitted dose curve.

Molecular target: Estrogen receptor (Homo sapiens) (UniProt P03372)
Assay: qHTS assay to identify small molecule agonists of the estrogen receptor alpha (ER-alpha) signaling pathway in the presence of an antagonist (AID 1259383); further: top concentration of the series differs between compounds; nearly all actives have a fitted effect of over 15% in size
Details: VM7Luc4E2 cells, ERE-luciferase, +ICI-182,780, 22 h; series mostly up to 92.4 µM; activation: at the top concentration
Text: National Center for Advancing Translational Sciences [NCATS] NIH Chemical Genomics Center [NCGC] U.S. Environmental Protection Agency [EPA] National Institutes of Environmental Health Sciences [NIEHS] National Toxicology Program [NTP] Assay overview: Estrogen receptor (ER), a member of nuclear hormone receptor plays an important role in development, metabolic homeostasis and reproduction. Two subtypes of ER, ER-alpha and ER-beta, have similar expression patterns with some uniqueness in both types. Endocrine disrupting chemicals (EDCs) and their interactions with steroid hormone receptors like ER causes disruption of normal endocrine function. Therefore, it is important to understand the effect of environmental chemicals in ER signaling pathway. For identifying ER agonists, VM7Luc4E2 cell line has been used in the current assay. VM7Luc4E2 cell line (provided by Denison MS, University of California) endogenously expresses full-length ER-alpha and is stably transfected with a plasmid containing four estrogen responsive elements (ERE) upstream of a luciferase reporter gene. This current screening for measuring luciferase reporter gene activity using VM7Luc4E2 cells against Tox21 10K library collection is a confirmation study on agonist mode screening in presence of ER-antagonist (ICI-182,780) at 10.0nM final concentration.
Assay Protocol Summary: VM7Luc4E2 cells were cultured in phenol red free assay medium containing 10% charcoal stripped FBS for 5 days prior to the assay. The cells were dispensed at 4,000 cells in 4uL of assay medium per well into white wall/solid-bottom 1536-well plates (Corning Life Sciences, Corning, NY) using a Multidrop Combi (Thermo Fisher Scientific Inc., Waltham, MA) dispenser. After the assay plates were incubated at 37C and 5% CO2 for 24hr, 1uL of 10.0nM (final concentration) ICI-182,780 or assay buffer was added using two separate tips of Flying Reagent Dispenser (FRD, Aurora Discovery, San Diego, CA). Then 23nL of compounds dissolved in DMSO at 15 concentrations and positive controls or DMSO only was transferred to the assay plates by a Pintool station (Wako, San Diego, CA). The assay plates were incubated at 37C and 5% CO2 for 22hr. For luciferase read, 4uL/well ONE-Glo reagent (Promega Corporation, Madison, WI) was added to each well using FRD and after 30min incubation at room temperature, luminescence signal was measured on ViewLux plate reader (PerkinElmer, Shelton, CT).
On the % scale 0 is the no-effect control and ±100 the full control effect.

Estrogen receptor (Homo sapiens), sequence (P03372 whole entry, looked up): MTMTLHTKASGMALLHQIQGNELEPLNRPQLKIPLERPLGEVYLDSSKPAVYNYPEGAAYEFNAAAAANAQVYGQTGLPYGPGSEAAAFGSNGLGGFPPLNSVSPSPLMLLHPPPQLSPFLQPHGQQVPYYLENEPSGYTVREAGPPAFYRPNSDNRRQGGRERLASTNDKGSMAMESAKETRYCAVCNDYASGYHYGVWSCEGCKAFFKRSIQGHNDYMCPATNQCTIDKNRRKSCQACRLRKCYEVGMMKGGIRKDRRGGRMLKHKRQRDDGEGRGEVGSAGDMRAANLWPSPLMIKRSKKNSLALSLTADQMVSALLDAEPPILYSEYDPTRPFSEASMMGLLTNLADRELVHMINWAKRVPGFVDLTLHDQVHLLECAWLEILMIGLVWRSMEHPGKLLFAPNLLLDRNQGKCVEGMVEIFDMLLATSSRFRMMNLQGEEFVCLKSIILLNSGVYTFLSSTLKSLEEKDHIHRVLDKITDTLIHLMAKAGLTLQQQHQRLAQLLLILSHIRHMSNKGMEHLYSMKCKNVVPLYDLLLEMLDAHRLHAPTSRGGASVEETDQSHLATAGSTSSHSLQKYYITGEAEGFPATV

In order of rising “activation” value:
1. C[C@@H]1CCC[C@H](C)N1CCCC(O)(c1ccccc1)c1ccccn1 (stereo not given in full)  -2.48% [at 42.5 µM]
2. CN(C)CCC[C@@]1(c2ccc(F)cc2)OCc2cc(C#N)ccc21  -1.39% [at 42.5 µM]
3. O=P(O)(O)C(O)(Cc1cccnc1)P(=O)(O)O  -1.3% [at 42.5 µM]
4. COC(=O)c1ccc(NC(C)=O)cc1OC  -1.14% [at 42.5 µM]
5. CO/N=C(\C(=O)O)c1csc(NC(=O)CCl)n1  -0.59% [at 42.5 µM]
6. Cc1cc2c(cc1CC(=O)c1sccc1S(=O)(=O)Nc1onc(C)c1Cl)OCO2  -0.405% [at 42.5 µM]
7. Nc1ccc(C(=O)NCC(=O)O)cc1  -0.125% [at 42.5 µM]
8. CC(=O)Nc1ccc(OCCOCCOc2ccc(NC(C)=O)cc2)cc1  -0.0788% [at 42.5 µM]
9. CN1CCN(C(=O)C2CCCCC2)CC1  -0.0005% [at 42.5 µM]
10. CCCCN=C(N)N=C(N)N  0.0826% [at 42.5 µM]
11. CC(C)(C)C(=O)NCCCC(=O)O  0.192% [at 42.5 µM]
12. C[n+]1ccccc1/C=N/O  1.18% [at 42.5 µM]
13. Cc1ccc(S(=O)(=O)NC(=O)NN2CC3CCCC3C2)cc1 (stereo not given)  3.27% [at 42.5 µM]

In order of rising “activation” value:
1. CCOC(=O)CC  -2.93%
2. O=C(O)CCCCCCCCCC(=O)O  -2.07%
3. CC(CN1CC(=O)NC(=O)C1)N1CC(=O)NC(=O)C1 (stereo not given)  -1.89%
4. C=CC(=O)OCC[N+](C)(C)C  -1.86%
5. C/C=C/C(=O)CCCC  -1.58%
6. C[Si](C)(C)O[Si](O)(O)O  -1.55%
7. CCN(CC)CC  -1.35%
8. N=C(N)S(=O)O  -1.32%
9. CCC(C)c1nccnc1OC (stereo not given)  -0.797%
10. CCCCN1C(=O)c2ccccc2C1=O  -0.687%
11. O=C1c2ccccc2C(=O)N1CO  -0.6%
12. O=S(=O)(O)c1ccc(Cl)cc1  -0.413%
13. CC/C=C/CCCCCCCCCCOC(C)=O  0.105%
14. CCCC(=O)OC  0.188%
15. Cc1cc(O)c(Cl)cc1C  0.2%
16. CC(CC(=O)Cl)CC(C)(C)C (stereo not given)  0.21%
17. CCOC(=O)CC(C(C)=O)C(C)=O  0.21%
18. CC(=O)OC/C=C(/C)CCC=C(C)C  0.237%
19. CC/C=C\CCOC(=O)c1ccccc1  0.386%
20. CCC(C)(C)C  0.502%
21. CCCC(=O)CC  0.616%
22. CC/C=C\CCCCCCCCCCOC(C)=O  0.652%
23. CSC(=O)c1cccc2nnsc12  1.03%
24. CCCCNCC  1.24%
25. CCCCCCCCCCCC(C)=O  1.42%

With `C[C@@H]1NC(=O)[C@@H](N)CNC(=O)[C@H](C2CCNC(N)=N2)NC(=O)/C(=C/NC(N)=O)NC(=O)[C@H](CNC(=O)C[C@@H](N)CCCN)NC1=O` (stereo not given in full) the activation was 1.04% [at 0.349 µM].

Work on `C=CCCCCCCCCCCCCCC` yielded an activation of -0.0008% [at 19 µM].
